Screens (PubChem BioAssay)
CYP2C19 inhib = blockers of cytochrome P450 2C19 activity – biochemical, luminescence, ADME assay, primary screen; CYP2C19 Supersomes, luciferin-H EGE luminescence, 30 min; inhibition, % at 5 µM; actives 21% (n = 96,000); AID 778, 2007;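 active means CYP2C19 inhibition above a set limit at 5 µM in the primary screen, cut at about 50% in these data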
Target sequence (P33261 whole entry, looked up): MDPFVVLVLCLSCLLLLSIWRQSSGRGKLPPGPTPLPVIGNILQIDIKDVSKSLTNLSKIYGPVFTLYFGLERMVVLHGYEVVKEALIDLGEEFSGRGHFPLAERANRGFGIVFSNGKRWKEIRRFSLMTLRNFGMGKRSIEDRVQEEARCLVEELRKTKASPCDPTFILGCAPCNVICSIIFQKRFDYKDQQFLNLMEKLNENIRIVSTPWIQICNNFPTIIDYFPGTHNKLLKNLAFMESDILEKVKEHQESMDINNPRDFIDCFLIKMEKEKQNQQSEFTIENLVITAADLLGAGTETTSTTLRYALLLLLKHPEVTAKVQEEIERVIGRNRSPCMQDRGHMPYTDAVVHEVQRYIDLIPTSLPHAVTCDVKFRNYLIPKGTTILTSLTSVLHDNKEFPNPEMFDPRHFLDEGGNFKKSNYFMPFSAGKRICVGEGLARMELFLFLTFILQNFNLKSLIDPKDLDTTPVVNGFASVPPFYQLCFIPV
CYP2C9 act = human CYP2C9 activators, primary screen, biochemical, luminescence | Cytochrome P450 2C9 (Homo sapiens), P11712 | recombinant CYP2C9, luciferin-H conversion; stronger effect = higher value; factor 1 = untreated enzyme, 0 = blocked | activation factor at 5 µM | actives 1.4% (n = 96,000) | AID 1024, 2008;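 active means activation factor of 2 or more for CYP2C9 at a 5 µM dose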
CYP2C19 activ = human CYP2C19 activators, primary screen, biochemical, luminescence | activation factor at 5 µM | recombinant CYP2C19, luciferin-H EGE luminescence; stronger effect = higher value; 0 = fully inhibited enzyme, 1 = untreated enzyme | Cytochrome P450 2C19 (Homo sapiens), P33261 | 96,000 tested, under 10 active;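 active means activation factor of at least 2 at 5 µM in the primary screen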
sEH activator = soluble epoxide hydrolase activators, primary screen, biochemical, human sEH; purified human sEH enzymatic activity, activator screen; Bifunctional epoxide hydrolase 2 (Homo sapiens), P34913; activation, % at 2 µM; actives 0.04% (n = 91,000); in the data active means activation above about 37%
sEH inhibitor = soluble epoxide hydrolase inhibitors, primary screen, biochemical, human sEH | actives 0.34% (n = 91,000) | inhibition, % at 2 µM | recombinant human sEH enzymatic activity assay | AID 707, 2007; in the data active means inhibition above about 80%
CYP2C9 inhib = blockers of cytochrome P450 2C9 activity – biochemical, luminescence, ADME assay, primary screen. P11712. CYP2C9 Supersomes, luciferin-H conversion. inhibition, % at 5 µM. actives 20% (n = 96,000). AID 777, 2007;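 active means blocking of liver enzyme CYP2C9 beyond about 50% at 5 µM, limit read from the data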
Of the large screens only hits and unclear results are named; the others gave an inactive call. The list is not random: actives were taken first. Their share in the collection is about 27%.

CCCC1=C(C(=O)OCC)C(c2cccs2)C(C#N)=C(N)O1 (stereo not drawn)	CYP2C19 inhib 79, CYP2C9 inhib 67
CSc1ccc(S(=O)(=O)N2CCN(Cc3ccc4c(c3)OCO4)CC2)cc1	none (no result: sEH activator, sEH inhibitor)
c1cncc(-c2nc3cc(Cc4ccc5oc(-c6cccnc6)nc5c4)ccc3o2)c1	none (no result: sEH activator, sEH inhibitor)
CCOC(=O)c1cccc(NC(=O)CSc2nnc(CNc3ccc(C)cc3)n2CC)c1	CYP2C19 inhib 65.7, CYP2C9 inhib 70.2
O=C(OCC(=O)c1c[nH]c2ccccc12)c1ccc(Br)o1	CYP2C19 inhib 65.8
CCc1nc(SCC(=O)NCc2ccco2)c2c3c(sc2n1)CCCC3	CYP2C19 inhib 63.2, CYP2C9 inhib 85.7
O=C(Nc1ccccc1)N1CCCC(c2nc(-c3cccs3)no2)C1 (stereo not drawn)	CYP2C19 inhib 87 (no result: sEH activator, sEH inhibitor)
NNc1nc(NCc2ccccc2)nc(N2CCOCC2)n1	none (no result: CYP2C19 inhib, CYP2C9 act, CYP2C19 activ, CYP2C9 inhib)
Cc1ccc(S(=O)(=O)N(CCO)c2cc3c(s2)CCCC3)cc1	CYP2C19 inhib 99
CC1CN(C(=O)c2scc3c2OCCO3)CC(C)O1 (stereo not drawn)	none
O=C(CSc1nc2c([nH]c3ccccc32)c(=O)n1-c1ccccc1)N1CCOCC1	none (no result: sEH activator, sEH inhibitor)
Cc1cc(NC(=O)c2noc3c2CCc2ccccc2-3)no1	none (no result: sEH activator, sEH inhibitor)
CC1CN(S(=O)(=O)c2ccc(C(=O)Nc3nnc(-c4ccc5c(c4)CCCC5)o3)cc2)CC(C)O1 (stereo not drawn)	none
O=C(Nc1cccc(S(=O)(=O)c2cccc(NC(=O)C3CC3)c2)c1)C1CC1	CYP2C19 inhib 99, CYP2C9 inhib 60
COc1ccc(S(=O)(=O)NCc2ccccn2)cc1	none
CCC(OC(=O)C(NC(=O)c1ccccc1)c1ccccc1)C(=O)Nc1cc(C)on1 (stereo not drawn)	none
Cc1onc(-c2c(Cl)cccc2Cl)c1C(=O)NCCN1CCOCC1	none
CCOC(=O)C1CCCN(c2cc(C)nc3cc(-c4ccc(Cl)cc4)nn23)C1 (stereo not drawn)	none (no result: CYP2C19 inhib, CYP2C9 act, CYP2C19 activ, CYP2C9 inhib)
Cc1cc(C(C)(C)C)cc(S(=O)(=O)Nc2cccc(C(=O)O)c2)c1C	none
Cc1cc(C)cc(N2C(=O)N(c3ccccc3C)C3CS(=O)(=O)CC32)c1 (stereo not drawn)	CYP2C19 inhib 94 (no result: sEH activator, sEH inhibitor)
CC(=O)C1=C(O)C(=O)N(c2ccc(C)cc2)C1c1ccccn1 (stereo not drawn)	none (no result: CYP2C19 inhib, CYP2C9 act, CYP2C19 activ, CYP2C9 inhib)
COc1ccc(Nc2oc(COc3cccc(C)c3)nc2C#N)cc1	none
COc1ccc(-c2nc(-c3cccc(C)c3)nc(Cl)c2C#N)cc1	CYP2C9 inhib 69
CC(=O)n1c(Cl)c(NC(=O)CCl)c2ccccc21	none
O=C(O)CC(=O)NC12CC3CC(CC(C3)C1)C2	none
O=C(O)c1ccccc1NS(=O)(=O)c1ccc2c3c(cccc13)C(=O)N2	CYP2C9 inhib 97 (no result: sEH activator, sEH inhibitor)
COc1ccccc1NC(=O)Cc1noc(CSc2cccc[n+]2[O-])n1	none
CSc1nc2ccccc2n1Cc1c(Cl)cccc1Cl	CYP2C19 inhib 52, CYP2C9 inhib 56
C=CCNC1=C(Cl)C(=O)N(c2ccccc2Cl)C1=O	CYP2C19 inhib 68
COc1ccc(CC(NC(C)=O)C(=O)NC2CCN(S(=O)(=O)c3ccccc3)CC2)cc1OC (stereo not drawn)	none
CCOCCNC(=O)c1ccc2c3c(cccc13)CC2	CYP2C9 act 3.4
Cc1nn(C)c(C)c1S(=O)(=O)N1CCCC(C(=O)NCC2COc3ccccc3O2)C1 (stereo not drawn)	none
N#Cc1c2n(c3c(=O)n(Cc4ccc(Cl)cc4)cnc13)CCCCC2	CYP2C19 inhib 99.3, CYP2C9 inhib 99.9 (no result: sEH activator, sEH inhibitor)
O=C(CSc1ccc(Cl)cc1)N1CCOCC1	CYP2C19 inhib 74
Cc1ccc(C2CC(=O)NC(SCCC(C)C)=C2C#N)cc1 (stereo not drawn)	CYP2C9 inhib 56
Cc1nc2ccccc2c(=O)n1NC(=O)c1c(O)c2ccccc2n(C)c1=O	none (no result: sEH activator, sEH inhibitor)
O=C(c1cc(-c2ccccc2)on1)N1CCN(Cc2ccc3c(c2)OCO3)CC1	CYP2C19 inhib 70, CYP2C9 inhib 68
CCC(=O)N(CC(=O)Nc1sc(C)c(C)c1C(N)=O)C1CCCCC1	none
c1csc(C2C3=C(Nc4ncnn42)c2ccccc2OC3)c1 (stereo not drawn)	none
CCC(=O)Oc1c(S(=O)(=O)c2ccc(C)cc2)c(C)nn1C(C)(C)C	CYP2C19 inhib 69, CYP2C9 inhib 52
CC(C)c1ccc(CNc2cc(N3CCCC3)ccc2[N+](=O)[O-])cc1	CYP2C9 inhib 53
O=C(CSc1nnc(CNc2ccc(F)cc2)o1)N1c2ccccc2Sc2ccccc21	CYP2C9 inhib 53
CCOc1ccccc1NC=C1C(=O)OC(C)(C)OC1=O	CYP2C9 act 2
CCOc1cc(NC(=O)c2cnccn2)c(OCC)cc1NC(=O)c1ccc(OC)cc1	none (no result: sEH activator, sEH inhibitor)
COC(=O)c1cc(NC(=O)CCc2c(C)nc3ncnn3c2C)cc(C(=O)OC)c1	none
O=C(Nc1ccccc1)OCCNC(=O)c1cccc(Cl)c1	CYP2C19 inhib 93, CYP2C9 inhib 87
CCCCC1CCC(C(=O)Nc2c(C)n(C)n(-c3ccccc3)c2=O)CC1 (stereo not drawn)	none (no result: CYP2C19 inhib, CYP2C9 act, CYP2C19 activ, CYP2C9 inhib)
CC1CCc2c(sc3nc(SCC(=O)NCc4ccco4)nc(N)c23)C1 (stereo not drawn)	CYP2C9 inhib 61
O=[n+]1c2c(n([O-])c3cc(F)c(F)cc31)CCCC2	none
COCCCNC(=O)Cn1nnc(-c2ccc(NC(=O)c3ccc(F)cc3)cc2)n1	none (no result: sEH activator, sEH inhibitor)
CC(=O)/C(=N/Nc1cccc(Cl)c1)N1CCOCC1	CYP2C19 inhib 72, CYP2C9 inhib 65
CC(=O)NC(Cc1ccccc1)C(=O)N1CCN(C(=O)c2cccs2)CC1 (stereo not drawn)	none
Cc1cccc(-c2nc(=S)c3c(o2)CCCC3)c1	CYP2C9 act 2.5
COc1ccc(C(=O)c2c(C(F)(F)F)oc3c2C(=O)c2ccccc2C3=O)cc1	CYP2C19 inhib 75, CYP2C9 inhib 78
CCC(=O)NCCc1nc2ccccc2n1Cc1ccc(C)cc1	none
CCc1ccccc1NC(=O)CN(c1cccc(OC)c1)S(C)(=O)=O	CYP2C19 inhib 86, CYP2C9 inhib 63
COCCn1nnnc1C(c1ccc(OC)cc1)N1CCC(C)CC1 (stereo not drawn)	CYP2C19 inhib 73 (no result: sEH activator, sEH inhibitor)
CC(C)c1ccc(OCc2ccc(C(=O)N3CCN(c4ccccn4)CC3)cc2)cc1	none
CCC(c1nnnn1CCc1ccccc1)N1CCN(c2ccc(OC)cc2)CC1 (stereo not drawn)	none
CC1=NN(C(=O)c2cccc(Cn3nc(C)c([N+](=O)[O-])c3C)c2)C(O)(C(F)(F)F)C1 (stereo not drawn)	CYP2C9 inhib 70.0
CCCn1c(SCC(=O)Nc2sc(C)c(C)c2C(=O)OCC)nc2c1c(=O)n(C)c(=O)n2C	CYP2C9 inhib 66
Cc1ccnc(NS(=O)(=O)c2cccs2)c1	none
C=CCNC(=O)c1ccccc1NS(=O)(=O)c1ccc(SC)cc1	CYP2C19 inhib 97
CCOc1ccc(/C(O)=C2/C(=O)C(=O)N(c3nc(C)c(C)s3)C2c2ccco2)cc1 (stereo not drawn)	CYP2C9 inhib 81.0 (no result: sEH activator, sEH inhibitor)
Cn1c(COc2ccccc2)nnc1SCc1cc(=O)[nH]c2ccccc12	CYP2C19 inhib 72, CYP2C9 inhib 77
